# Screens (PubChem)
# Abeta yeast res = qHTS for compounds that reverse cellular toxicity of Amyloid beta (A-beta) peptide in yeast: Primary Screen | yeast expressing A-beta42, growth rescue, OD600, 48 h; response scale: 0% DMSO, 100% iron-clioquinol control | Potency, µM (titrated, usually from 46.1 µM), actives largely listed as activators | 0.063% of 410,000 active | AID 1347071, 2019; further: nearly all actives have a fitted effect of over 55% in size
#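 Yeast growth medium received pinned compounds, then yeast cells expressing toxic A-beta were added; plates incubated at 30 C for 48 hr. Growth read as absorbance at 600 nm, normalized to DMSO and equimolar FeCl3 plus clioquinol controls.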
# TDP-43 yeast inh = qHTS of TDP-43 Inhibitors; TDP-43 expressing yeast growth rescue, BacTiter-Glo, 24 h; 1.8% of 410,000 active; Potency, µM (highest dose often 46.1 µM), actives largely listed as activators; AID 652104, 2013; further: nearly all actives have a fitted effect of over 50% in size
#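 Galactose-induced TDP-43 yeast, OD600=0.02, compound pinned; 24 hr, 30 deg C; BacTiter-Glo luminescence for growth. Inhibitors of TDP-43 toxicity read as activators.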
# aSyn rescue = qHTS of alpha-syn Inhibitors | Yeast expressing alpha-synuclein, growth rescue, BacTiter-Glo, 24 h | Potency, µM (series often up to 46.1 µM), actives largely listed as activators | 0.14% of 370,000 active | AID 652106, 2013; further: nearly all actives have a fitted effect of over 65% in size
#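 Galactose-induced alpha-syn yeast (OD600=0.02, raffinose-pregrown) + pinned cpd, 24 hr, 30 deg C; growth by BacTiter-Glo luminescence. Growth restoration scores as activation.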
# FUS suppressor = qHTS for Suppressors of FUS Proteinopathy: Primary screen using FUS-linked yeast assay | S. cerevisiae FUS-expressing, growth rescue, OD600, 24 h | Potency, µM (doses to about 76.6 µM), most hits filed as activators | 0.24% of 390,000 active; further: nearly all actives have a fitted effect of over 55% in size
#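 Restored growth of FUS-toxic S. cerevisiae, read as 600 nm absorbance after 24 h at 30C in galactose medium (starting OD 0.005). Controls CP55940 and DMSO.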
# A number is an active result; . = inactive; ? = inconclusive; / = not tested or not shown; [ ] = another dose, or the depositor's remark. An excerpt weighted towards active compounds, which were near 2.1% of everything screened. The call rests on the fitted dose curve; in most records, active means well fitted curve in the direction sought with a large enough effect; inconclusive means small, poorly fitted or top-dose-only effect, or another doubt; inactive means no such curve, though single readings can be large; an effect the other way counts as inactive or inconclusive.
SMILES,Abeta yeast res,TDP-43 yeast inh,aSyn rescue,FUS suppressor
Cc1ccc(C(=O)c2ccccc2C(=O)OCC(=O)NCCc2ccccc2)cc1,.,.,.,.
COC(=O)c1cc2occc2n1CC(=O)Nc1ccc(C)cc1C,.,.,.,.
CC1CCCN(Cc2nc3c(c(=O)n(C)c(=O)n3C)n2Cc2ccc(Cl)cc2Cl)C1 (stereo unspecified),.,.,/,.
CCOC(=O)c1ccc(NS(=O)(=O)c2ccc(Br)s2)cc1,.,18µM,/,.
COc1ccc2oc(-c3ccccc3)c(C(=O)O)c2c1,.,.,.,.
Cc1ccc(C23CC4CC(CC(NC(=O)NN)(C4)C2)C3)cc1,/,?,.,.
CCc1ccc(NC(=O)CC2C(=O)N(c3ccc(OC)cc3)C(=O)N2CCOC)cc1 (stereo unspecified),.,.,.,.
CCc1ccc(C(C)NC(=S)NC2CCCCC2)cc1 (stereo unspecified),10µM,?,.,.
O=C(COC(=O)c1ccc2ncsc2c1)Nc1cccc(Cl)c1,.,?,.,/
O=C(CCc1nc2ccccc2[nH]1)N1CCN(C(=O)c2ccco2)CC1,.,.,.,.
COC(=O)c1c(-c2ccc(OC)cc2)oc2ccccc12,.,.,.,.
COc1ccc(OC)c(-c2csc(NC(=O)Cn3[nH]c(=O)c4ccccc4c3=O)n2)c1,.,.,.,40µM
O=C(O)Cc1ccc2sc(-c3ccccc3)nc2c1,.,3.2µM,.,/
N#Cc1c(N)nc2c(c1-c1ccc3c(c1)OCO3)CCc1ccccc1-2,.,31.6µM,.,.
CCCCCCCCN1C(=O)[C@@H](CC(=O)N2CCOCC2)C[C@@]2(C(=O)OC)C1=C[C@H](C(C)C)O[C@@H]2C1CC1,/,/,/,8.9µM
CC(=O)Nc1ccc(C=CC=Cc2cccc([N+](=O)[O-])c2)cc1,.,14.1µM,.,/
Cc1cc(C)nc(Sc2ncnc3sc4c(c23)CCC4)n1,.,20µM,.,.
Cc1nn(-c2cc(N3CCOCC3)ccc2N)c(=O)c2ccccc12,.,.,.,.
O=C(Nc1ccccc1C(=O)Nc1ccc(Cl)cc1)c1cccnc1,.,14µM,.,.
CC(=O)Nc1ccc(SCc2ncc(-c3ccccc3)o2)cc1,.,.,.,.
CCOC(=O)c1c(C)sc2c1N(C(=O)CCl)c1cc(Cl)ccc1S2,.,20µM,.,/
O=C(CSc1ccccc1)NCc1ccccc1,.,.,.,.
Cc1nc(C)c(-c2ccc(SCc3ccc(Cl)cc3)nn2)s1,.,?,.,?
O=C(C1=C[C@@H](c2ccc3c(c2)OCO3)C[C@@H](OCCCCO)O1)N1CCN(Cc2ccc3c(c2)OCO3)CC1,.,.,.,.
COc1ccccc1N1CCN(C2CCCN(C(=O)c3ccoc3)C2)CC1 (stereo unspecified),.,.,.,.
SMILES,Abeta yeast res,TDP-43 yeast inh,aSyn rescue,FUS suppressor
COc1ccc(S(=O)(=O)NCc2cccn2Cc2cccc(C)c2)cc1OC,.,35µM,/,.
O=C1OCCC1Sc1nnc(-c2ccc3c(c2)OCO3)o1 (stereo unspecified),.,.,.,.
CCOC(=O)c1cc(S(=O)(=O)N2CCN(c3cccc(C)c3C)CC2)[nH]n1,?,35µM,/,?
COc1ccc(CCNc2nc(-c3ccncc3)cs2)cc1OC,.,.,.,.
CC[C@@H](C)[C@H]1O[C@]2(CC[C@H]1C)C[C@@H]1C[C@@H](CC=C(C)[C@@H](O[C@H]3C[C@H](OC)[C@@H](O[C@H]4C[C@H](OC)[C@@H](O)[C@H](C)O4)[C@H](C)O3)[C@@H](C)C=CC=C3CO[C@@H]4[C@H](O)C(C)=C[C@@H](C(=O)O1)[C@]34O)O2,/,/,.,/
COc1ccc(Cn2c(C(=O)O)c(CNCCc3ccccc3Cl)c3ccc(C)cc32)cc1,.,?,/,14.1µM
COc1cc(/C=C/c2nc(N)nc(-c3ccccc3O)n2)cc(OC)c1OC,.,.,.,.
COc1ccc(N2CCN(CCS(=O)(=O)c3cc(Cl)ccc3Cl)CC2)cc1,.,13µM,.,.
COc1ccc(NS(=O)(=O)c2ccc3ccccc3c2)c2ncccc12,4.5µM,?,?,.
C[C@H]1C(c2ccc(F)cc2)=NN(c2ccccc2)[C@@H]1CO,?,18µM,.,.
COc1cc2c(cc1OC)C(COc1ccc(F)cc1)NCC2 (stereo unspecified),.,.,.,.
COc1ccc(C(=O)OCc2cc(=O)n3c(C)csc3n2)cc1F,.,.,.,/
COc1nc(NC23CC4CC(CC(C4)C2)C3)nc(OC)n1,.,14µM,.,.
COc1cccc(/C=C2\CCC(C3CCCC3)C2=O)c1OC (stereo unspecified),.,?,.,7.94µM
CC(=O)NC(=S)NNC(=O)C(c1ccccc1)c1ccccc1,.,18µM,22µM,.
CN(CC(=O)Nc1cccc(F)c1)C(=O)c1ccc(-c2ccc(Cl)cc2)o1,.,22µM,.,.
Cc1cc(O)c2c(C)c(CC(=O)N3CCN(C(=O)C4COc5ccccc5O4)CC3)c(=O)oc2c1 (stereo unspecified),.,.,.,28µM
CC(OC(=O)CCc1c[nH]c2ccccc12)C(=O)c1ccccc1 (stereo unspecified),.,35µM,.,.
COc1ccc(-c2nn(-c3ccccc3)cc2/C=C/C(=O)N(C)CC(=O)Nc2cccc(F)c2)cc1OC,.,?,.,?
CCOC(=O)C1=C(CN2CCOCC2)NC(=O)NC1c1cccc([N+](=O)[O-])c1 (stereo unspecified),.,.,.,.
CC1(C)CC2(CCO1)N1CC3(C)CN2CC(C)(C1)C3=O (stereo unspecified),.,3.2µM,.,/
O=C1C=C(c2ccccc2)OC(c2ccccc2)O1 (stereo unspecified),.,13µM,.,.
O=S(=O)(CCSc1nc2ccccc2o1)c1nc2ccccc2s1,.,11µM,.,.
C/C(=N\NC(=O)c1cc(-c2cccs2)nc2ccccc12)c1ccccn1,13µM,22µM,14µM,.
Cc1nc2ccc(Cl)cn2c1C(=O)NN,.,.,.,.
Clc1cccc(Cc2c(-c3cccc(Br)c3)nc3ccc(Cl)cn23)c1,.,?,.,.
Cc1ccc(CCNc2ncnc3onc(-c4ccc(Cl)cc4)c23)cc1,.,.,/,.
OCCNc1nc(SCc2ccccc2)nc2sc3c(c12)CCC3,.,10µM,.,/
Cc1ccc(N2C(=O)[C@@H]3[C@H](C2=O)[C@H]2C=C(C(=O)c4ccccc4)C=CN2[C@@H]3C(=O)c2ccc(Cl)cc2)cc1,.,.,.,28µM
Cc1cccc(C(=O)NC(=S)NNC(=O)c2ccc(Cl)cc2)c1,3.2µM,?,?,/
